Reference: PubChem BioAssay (NCATS)
Results filed as inconclusive are left out. Active and inactive are the calls of the source. Unless noted, the call rests on the fitted dose curve; in most records, active means well fitted curve in either direction with a large enough effect (not every such curve was filed as active); inconclusive means small, poorly fitted or top-dose-only effect, or another doubt; inactive means flat fitted curve, though single readings scatter.

Experiments:
[1] = biological target: Lysosomal acid glucosylceramidase (Homo sapiens) (UniProt P04062); assay: Glucocerebrosidase-p2 (AID 348; in the data active means potency below about 10 µM; further: potency means the concentration at half of the fitted maximal effect); details: purified GBA, blue fluorogenic substrate, 40 min
Lysosomal acid glucosylceramidase (Homo sapiens), sequence (P04062 whole entry, looked up): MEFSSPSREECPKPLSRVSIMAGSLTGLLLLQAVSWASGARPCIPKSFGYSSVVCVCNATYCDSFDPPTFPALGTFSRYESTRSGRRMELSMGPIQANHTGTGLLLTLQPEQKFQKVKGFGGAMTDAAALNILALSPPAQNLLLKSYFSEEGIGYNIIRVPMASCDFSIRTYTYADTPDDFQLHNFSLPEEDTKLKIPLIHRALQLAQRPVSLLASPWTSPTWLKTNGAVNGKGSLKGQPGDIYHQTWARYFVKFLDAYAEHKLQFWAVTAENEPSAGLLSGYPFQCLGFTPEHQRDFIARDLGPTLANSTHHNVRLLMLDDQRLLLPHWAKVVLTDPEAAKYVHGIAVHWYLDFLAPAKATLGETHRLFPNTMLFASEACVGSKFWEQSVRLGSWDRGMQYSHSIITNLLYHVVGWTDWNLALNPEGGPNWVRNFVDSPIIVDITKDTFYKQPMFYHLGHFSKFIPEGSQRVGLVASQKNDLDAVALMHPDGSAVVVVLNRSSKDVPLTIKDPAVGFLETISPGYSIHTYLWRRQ
In short: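 Normal human glucocerebrosidase (0.2 nM) with blue fluorogenic substrate (80 uM final) in citrate/phosphate pH 5.9 with 10mM sodium taurocholate, 0.01% tween-20; 40 min RT, NaOH/glycine stop; fluorescence Ex 365/Em 440; AC50 from a titration from 0.6 nM upwards.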

[2] = AP1 Signaling Pathway (AID 357); details: ME-180 AP-1-bla reporter, EGF-induced, beta-lactamase ratio, 5 h; at 7.69 µM (top of the series) unless noted;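 further: ME-180 reporter cells stimulated with EGF at its EC50 level; on the % scale 0 is the no-effect control and ±100 the full control effect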
In short: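 First, ME-180 AP-1-bla cells were cultured overnight at 37 °C in low-serum Opti-MEM. Next, titrated compounds with EC50 EGF were incubated 5 hours. Finally, CCF4 was added for 2.5 hours and the 460/530 nm ratio recorded.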

[3] = biological target: Cytochrome P450 1A2 (Homo sapiens) (UniProt P05177); assay: p450-cyp1a2 (AID 410; calls by dose curve; further: potency means the concentration at half of the fitted maximal effect;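 on activity change, negative = inhibition: -100% = full effect of reference inhibitor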); details: recombinant CYP1A2, luciferin-ME demethylation, luminescence; series mostly up to 11.4 µM
Cytochrome P450 1A2 (Homo sapiens), sequence (P05177 whole entry, looked up): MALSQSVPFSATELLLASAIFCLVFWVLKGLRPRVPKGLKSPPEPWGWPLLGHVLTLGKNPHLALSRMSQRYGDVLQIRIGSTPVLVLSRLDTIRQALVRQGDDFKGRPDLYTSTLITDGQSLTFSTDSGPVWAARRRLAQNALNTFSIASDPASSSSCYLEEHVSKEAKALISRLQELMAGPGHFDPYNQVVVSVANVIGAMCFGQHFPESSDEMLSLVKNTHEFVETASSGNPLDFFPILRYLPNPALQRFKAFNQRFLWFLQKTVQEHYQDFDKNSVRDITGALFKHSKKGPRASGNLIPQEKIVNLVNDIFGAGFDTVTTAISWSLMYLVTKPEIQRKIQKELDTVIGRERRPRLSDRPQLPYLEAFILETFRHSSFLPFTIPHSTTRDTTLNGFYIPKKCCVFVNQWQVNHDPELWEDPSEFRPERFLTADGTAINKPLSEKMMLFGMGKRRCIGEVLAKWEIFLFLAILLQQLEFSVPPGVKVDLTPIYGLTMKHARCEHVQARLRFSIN
In short: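 Luminescent demethylation readout: Luciferin-ME (100uM, equal to Km) turned over by 20nM CYP1A2 for 60 min at room temperature after NADPH regeneration addition, following 10 min compound preincubation. Normalization used 57 uM furafylline as full inhibition.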

[4] = NFAT Signaling Pathway (AID 444); details: Jurkat NFAT-bla M1, carbachol, beta-lactamase ratio, 5 h; at 7.69 µM (top of the series) unless noted;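 further: carbachol stimulus at about its EC50 of 1 µM final; on the % scale 0 is the no-effect control and ±100 the full control effect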
In short: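 Read-out: CCF4 FRET ratio (460 nm/530 nm) after 1 h RT dye loading, used for %activity and AC50 from titration series. Cells: Jurkat NFAT-β-lactamase/M1 line, treated with compound plus 1 uM carbachol for 5 h, 37 °C.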

[5] = Stat Signaling Pathway (AID 446); details: ME-180 SIE beta-lactamase reporter, IL-6 stimulated, 5 h; at 7.69 µM (top of the series) unless noted;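 further: ME-180 cervical cancer cells given 40 pM IL-6 alongside compound; SIE-controlled beta-lactamase reporter measured as 460/530 nm FRET emission ratio; on the % scale 0 is the no-effect control and ±100 the full control effect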
In short: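 Overnight-plated ME-180 cells bearing a STAT Inducible Element beta-lactamase reporter; 5 h co-exposure to compound and 40 pM IL-6; values normalized to 300 pM IL-6 and 125 nM JAK inhibitor controls.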

[6] = biological target: Glucocorticoid receptor (Homo sapiens) (UniProt P04150); assay: GR-GFP Redistribution (AID 450;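 active means compounds whose dose series gives a full or clear partial fitted curve of increased nuclear translocation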; further: potency means the concentration at half of the fitted maximal effect); details: U2OS GR-GFP nuclear translocation, laser cytometry, 2 h
Glucocorticoid receptor (Homo sapiens), sequence (P04150 whole entry, looked up, the tested form may be a part): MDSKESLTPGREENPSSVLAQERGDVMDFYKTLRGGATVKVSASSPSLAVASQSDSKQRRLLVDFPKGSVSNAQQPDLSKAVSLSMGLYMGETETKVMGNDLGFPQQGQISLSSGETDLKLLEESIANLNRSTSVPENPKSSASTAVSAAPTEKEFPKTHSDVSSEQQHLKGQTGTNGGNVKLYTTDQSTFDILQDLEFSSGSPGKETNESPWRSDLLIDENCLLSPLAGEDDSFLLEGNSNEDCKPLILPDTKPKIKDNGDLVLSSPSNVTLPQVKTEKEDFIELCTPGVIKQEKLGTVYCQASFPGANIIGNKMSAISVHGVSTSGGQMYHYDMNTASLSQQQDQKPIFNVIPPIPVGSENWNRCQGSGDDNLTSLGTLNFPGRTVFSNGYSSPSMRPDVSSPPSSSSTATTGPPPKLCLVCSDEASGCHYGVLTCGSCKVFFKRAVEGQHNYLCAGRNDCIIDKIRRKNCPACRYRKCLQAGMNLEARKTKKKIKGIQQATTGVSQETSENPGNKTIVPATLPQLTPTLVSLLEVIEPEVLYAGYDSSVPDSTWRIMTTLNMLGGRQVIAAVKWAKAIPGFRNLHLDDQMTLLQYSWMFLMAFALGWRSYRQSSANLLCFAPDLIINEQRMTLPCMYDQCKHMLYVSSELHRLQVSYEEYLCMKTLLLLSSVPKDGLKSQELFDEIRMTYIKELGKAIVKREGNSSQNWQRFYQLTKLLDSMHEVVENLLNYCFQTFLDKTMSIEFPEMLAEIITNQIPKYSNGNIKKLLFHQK

[7] = biological target: Glucocorticoid receptor (Homo sapiens) (UniProt P04150); assay: GR-EFC Redistribution (AID 451; calls by dose curve; further: potency means the concentration at half of the fitted maximal effect); details: CHO-K1 GR-EFC translocation, beta-gal luminescence, 2 h
In short: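 Translocation of GR-ED fusion to nuclear EA restores b-gal, read by luminescence after 1 h room-temperature detection. Engineered CHO-K1 biosensor cells, 1,000/well, exposed 2 h at 37 C to titrations up to 46 uM final.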

[8] = biological target: Mitogen-activated protein kinase 10 (Mus musculus) (UniProt Q61831); assay: JNK3 AlphaScreen Assay (AID 530); details: JNK3 lysate, c-Jun phosphorylation; series mostly up to 11.4 µM;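 further: kinase came from lysate of stimulated human HepG2 cells; signal reports phosphorylation of biotinylated GST-cJun 1-79 at Ser73 with 10 µM ATP; on the % scale 0 is the no-effect control and ±100 the full control effect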
In short: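 qHTS titrations with 15 min compound pre-incubation before adding ATP (10 uM final). Read-out: AlphaScreen of Ser73-phosphorylated biotin-GST-cJun using HepG2 lysate JNK3 activated by IL-1β and TNFα.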

[9] = biological target: 3',5'-cyclic-AMP phosphodiesterase 4B (Homo sapiens) (UniProt Q07343); assay: qHTS Assay for Inhibitors of PDE-IV (AID 607; active means well fitted activation curve with a large enough effect in the main read-out, with a control signal flat, not every such curve was filed as active; further: % of control where 0% means no effect); details: HEK293 ACTOne CNG channel cells, membrane potential fluorescence; series mostly up to 22.9 µM
3',5'-cyclic-AMP phosphodiesterase 4B (Homo sapiens), sequence (Q07343 whole entry, looked up): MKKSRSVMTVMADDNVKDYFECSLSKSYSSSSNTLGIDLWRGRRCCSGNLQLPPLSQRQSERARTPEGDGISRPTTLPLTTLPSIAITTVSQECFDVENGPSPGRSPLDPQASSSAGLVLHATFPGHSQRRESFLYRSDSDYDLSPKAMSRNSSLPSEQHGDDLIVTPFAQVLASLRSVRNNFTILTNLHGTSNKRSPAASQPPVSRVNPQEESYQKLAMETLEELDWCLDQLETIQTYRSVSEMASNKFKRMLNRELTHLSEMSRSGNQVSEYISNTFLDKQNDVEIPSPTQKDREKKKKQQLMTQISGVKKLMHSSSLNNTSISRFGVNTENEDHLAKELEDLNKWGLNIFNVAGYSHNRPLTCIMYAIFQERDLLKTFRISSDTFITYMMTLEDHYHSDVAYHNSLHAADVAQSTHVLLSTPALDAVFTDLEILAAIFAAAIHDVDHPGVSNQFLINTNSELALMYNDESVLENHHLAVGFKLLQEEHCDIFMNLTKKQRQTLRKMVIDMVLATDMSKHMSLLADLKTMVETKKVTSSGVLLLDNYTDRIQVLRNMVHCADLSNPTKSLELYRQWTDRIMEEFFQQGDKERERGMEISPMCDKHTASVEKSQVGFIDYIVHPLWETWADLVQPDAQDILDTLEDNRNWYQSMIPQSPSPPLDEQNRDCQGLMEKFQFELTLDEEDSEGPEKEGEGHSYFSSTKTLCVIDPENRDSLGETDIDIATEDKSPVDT
In short: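 Live HEK293 cells with a modified cyclic nucleotide-gated (CNG) channel report intracellular cAMP via membrane-potential dye fluorescence (ex 535/em 590 nm). Endogenous PDE-IV was targeted. Compounds were tested at up to 22.9 uM final; RO 20-1724 100 uM served as control.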

[10] = biological target: Cytochrome P450 3A4 (Homo sapiens) (UniProt P08684); assay: qHTS Assay for Inhibitors and Substrates of Cytochrome P450 3A4 (AID 884; active means well fitted curve in the direction sought with a large enough effect; an effect the other way counts as inactive or inconclusive; further: potency means the concentration at half of the fitted maximal effect; nearly all actives have a fitted effect of over 50% in size); details: recombinant CYP3A4, Luciferin-PPXE luminescence; series mostly up to 57.1 µM
Cytochrome P450 3A4 (Homo sapiens), sequence (P08684 whole entry, looked up): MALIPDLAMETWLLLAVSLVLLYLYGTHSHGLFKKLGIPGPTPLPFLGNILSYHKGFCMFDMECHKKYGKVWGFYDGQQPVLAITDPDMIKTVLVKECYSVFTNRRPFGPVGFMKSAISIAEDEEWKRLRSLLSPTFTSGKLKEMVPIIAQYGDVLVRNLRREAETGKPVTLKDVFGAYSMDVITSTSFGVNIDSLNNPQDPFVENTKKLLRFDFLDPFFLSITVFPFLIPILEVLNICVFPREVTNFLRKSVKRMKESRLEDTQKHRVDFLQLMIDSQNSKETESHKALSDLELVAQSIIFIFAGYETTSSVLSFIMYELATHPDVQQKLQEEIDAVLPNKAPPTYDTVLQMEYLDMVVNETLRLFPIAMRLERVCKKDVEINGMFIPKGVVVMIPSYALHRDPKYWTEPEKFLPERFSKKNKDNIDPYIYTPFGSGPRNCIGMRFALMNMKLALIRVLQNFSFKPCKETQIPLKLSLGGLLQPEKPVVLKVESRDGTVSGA
In short: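 Luminescent readout of luciferin produced by CYP3A4 (20 nM) dealkylation of Luciferin-PPXE, 25 uM (its KM). NADPH-driven reaction ran 60 min at RT after 10 min compound preincubation; data scaled to 57 uM ketoconazole as 100% inhibition.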

[11] = biological target: Cytochrome P450 3A4 (Homo sapiens) (UniProt P08684); assay: qHTS Assay for Activators of Cytochrome P450 3A4 (AID 885; active means well fitted curve in the direction sought with a large enough effect; an effect the other way counts as inactive or inconclusive; further: nearly all actives have a fitted effect of over 65% in size); details: recombinant CYP3A4, Luciferin-PPXE luminescence, 60 min; series mostly up to 11.4 µM
In short: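 Using 20nM recombinant human CYP3A4 in potassium phosphate (200mM), substrate Luciferin-PPXE at 25uM, luminescent luciferin detection followed a 60-min RT NADPH reaction; data scaled to 57 uM ketoconazole.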

[12] = qHTS Assay for Identification of Small Molecule Agonists for Hypoxia Response Element Signaling Pathway (AID 914; active means well fitted activation curve with a large enough effect in the signal ratio, with a control signal flat, not every such curve was filed as active; the % refers to the signal ratio; further: % of control where 0% means no effect); details: ME-180 (cervical carcinoma) HRE-bla reporter, beta-lactamase ratio, CoCl2, 17 h; activation: stronger effect = higher value
In short: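 Positive modulation of EC50 CoCl2-induced hypoxia response element signaling is measured in ME-180 cells with a beta-lactamase reporter. Compounds are titrated, incubation runs 17 hours, and %Activity derives from the blue/green ratio.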

[13] = biological target: Cytochrome P450 2C19 (Homo sapiens) (UniProt P33261); assay: qHTS Assay for Inhibitors and Substrates of Cytochrome P450 2C19 (AID 899; active means well fitted curve in the direction sought with a large enough effect; an effect the other way counts as inactive or inconclusive; further: potency means the concentration at half of the fitted maximal effect; nearly all actives have a fitted effect of over 60% in size); details: recombinant CYP2C19, luciferin-H EGE luminescence; series mostly up to 11.4 µM
Cytochrome P450 2C19 (Homo sapiens), sequence (P33261 whole entry, looked up): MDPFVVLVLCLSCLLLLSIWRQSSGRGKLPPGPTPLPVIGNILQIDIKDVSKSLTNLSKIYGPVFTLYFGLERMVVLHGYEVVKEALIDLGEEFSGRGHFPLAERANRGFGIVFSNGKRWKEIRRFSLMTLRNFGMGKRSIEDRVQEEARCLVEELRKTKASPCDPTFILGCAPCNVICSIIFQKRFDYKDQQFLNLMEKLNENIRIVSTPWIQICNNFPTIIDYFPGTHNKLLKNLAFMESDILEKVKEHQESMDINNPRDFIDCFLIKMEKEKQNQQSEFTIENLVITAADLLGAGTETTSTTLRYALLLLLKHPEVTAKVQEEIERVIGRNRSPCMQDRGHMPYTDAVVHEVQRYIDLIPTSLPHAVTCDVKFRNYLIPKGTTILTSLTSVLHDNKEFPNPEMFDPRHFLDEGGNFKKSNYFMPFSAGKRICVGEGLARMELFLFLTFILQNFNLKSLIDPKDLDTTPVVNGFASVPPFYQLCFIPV
In short: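 Luminescence readout of luciferin formed from 10uM Luciferin-H EGE (KM level) by 5 nM CYP2C19 in 50mM KPO4. 60 min NADPH-driven reaction at 37C after 10 min compound preincubation; data scaled to 57uM ketoconazole inhibition.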

[14] = biological target: Cytochrome P450 2D6 (Homo sapiens) (UniProt P10635); assay: qHTS Assay for Inhibitors and Substrates of Cytochrome P450 2D6 (AID 891; active means well fitted curve in the direction sought with a large enough effect; an effect the other way counts as inactive or inconclusive; further: potency means the concentration at half of the fitted maximal effect; nearly all actives have a fitted effect of over 60% in size); details: recombinant CYP2D6, luciferin-ME EGE luminescence; series mostly up to 11.4 µM
Cytochrome P450 2D6 (Homo sapiens), sequence (P10635 whole entry, looked up): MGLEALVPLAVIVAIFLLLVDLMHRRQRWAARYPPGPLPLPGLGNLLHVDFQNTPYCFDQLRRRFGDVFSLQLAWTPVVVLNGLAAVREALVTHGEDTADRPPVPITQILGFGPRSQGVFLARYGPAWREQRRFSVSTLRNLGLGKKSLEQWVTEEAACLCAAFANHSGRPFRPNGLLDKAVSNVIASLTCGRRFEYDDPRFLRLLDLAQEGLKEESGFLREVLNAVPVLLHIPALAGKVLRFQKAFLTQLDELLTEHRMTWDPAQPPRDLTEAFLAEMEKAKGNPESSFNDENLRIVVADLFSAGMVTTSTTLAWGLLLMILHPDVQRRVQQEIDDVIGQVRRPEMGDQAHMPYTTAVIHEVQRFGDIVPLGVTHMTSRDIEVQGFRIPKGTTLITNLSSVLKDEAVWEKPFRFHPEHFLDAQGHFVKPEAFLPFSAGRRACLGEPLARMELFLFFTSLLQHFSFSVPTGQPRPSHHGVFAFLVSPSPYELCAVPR
In short: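 Luminescent read-out of luciferin formed by 5 nM human CYP2D6 demethylating 30 uM Luciferin-ME EGE (Km level) over 60 min at room temperature after NADPH regeneration addition. Data normalized to full inhibition by 1.43 uM quinidine.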

Cc1ccc2c(c1)N[C@H](c1ccc(C(=O)O)cc1)c1cccn1-2
active: Potency [3] 0.794 µM | Potency [10] 0.0501 µM
inactive: Potency [1] > 11.4 µM | activity change, negative = inhibition [2] -23.5% | activity change, negative = inhibition [4] -7.71% | activity, negative = inhibition [5] -5.32% | Potency [6] > 46 µM | Potency [7] > 9.22 µM | Potency [8] | Potency [9] | Potency [11] | activation [12] -21.9%

Cc1ccc(S(=O)(=O)Nc2cc(=O)[nH]c3c2CCC3)cc1
inactive: Potency [1] > 11.4 µM | activity change, negative = inhibition [2] 6.25% | activity change, negative = inhibition [4] 9.14% | activity, negative = inhibition [5] -3.68% | Potency [6] > 46 µM | Potency [7] > 9.22 µM | Potency [8] | Potency [9] | Potency [11] | activation [12] 2.61%
active: Potency [3] 3.98 µM | Potency [10] 3.16 µM | Potency [13] 0.631 µM

COc1cc2c3cc1Oc1c(OC)c(OC)cc4c1[C@@H](Cc1ccc(O)c(c1)Oc1ccc(cc1)C[C@@H]3N(C)CC2)CN(C)C4
inactive: Potency [1] > 11.4 µM | activity change, negative = inhibition [2] -11.4% | Potency [3] | activity change, negative = inhibition [4] -11.8% | activity, negative = inhibition [5] -1.76% | Potency [6] > 46 µM | Potency [7] > 9.22 µM | Potency [8] | Potency [9] | Potency [11]

C=C[C@]1(C)C[C@H](OC(=O)CO)[C@]2(C)C3C(=O)CC[C@]3(CC[C@H]2C)[C@H](C)[C@H]1O (some centres undefined)
inactive: Potency [1] > 11.4 µM | activity change, negative = inhibition [2] -0.357% | activity change, negative = inhibition [3] -21% [at 2.29 µM] | activity change, negative = inhibition [4] -4.75% | activity, negative = inhibition [5] -4.08% | Potency [6] > 46 µM | Potency [7] > 9.22 µM | Potency [8] | Potency [9] | Potency [11]

C[C@@H]1Oc2ccc(C(=O)C[C@@H](C(=O)O)c3ccc4c(c3)OCO4)cc2O1
active: Potency [3] 0.794 µM
inactive: Potency [1] > 11.4 µM | activity change, negative = inhibition [2] 1.87% | activity change, negative = inhibition [4] -10.8% | activity, negative = inhibition [5] -5.57% | Potency [6] > 46 µM | Potency [7] > 9.22 µM | Potency [8] | Potency [9] | Potency [11]

COCCNc1nc(-c2ccc(C(=O)N(C)C)cc2)nc2ccccc12
active: Potency [3] 20 µM
inactive: Potency [1] > 11.4 µM | activity change, negative = inhibition [2] 11.7% | activity change, negative = inhibition [4] 17.9% | activity, negative = inhibition [5] 1.02% | Potency [6] > 46 µM | Potency [7] > 46 µM | Potency [8] | Potency [9] | Potency [11]

Nc1nc(SC/C=C\c2ccccc2)c2[nH]cnc2n1
inactive: Potency [1] > 11.4 µM | activity change, negative = inhibition [2] 6.66% | activity change, negative = inhibition [4] 24.8% | activity, negative = inhibition [5] 1.2% | Potency [6] > 46 µM | Potency [7] > 9.22 µM | Potency [8] | Potency [9] | Potency [11]
active: Potency [3] 5.01 µM | Potency [10] 2.51 µM | Potency [13] 1.58 µM

COc1ccc(C[C@@H]2C(=O)N[C@H](C)C(=O)N(C)[C@@H]3Cc4ccc(cc4)Oc4cc(ccc4O)C[C@H](C(=O)N[C@@H](C)C(=O)N[C@H](C)C(=O)N2C)N(C)C3=O)cc1
inactive: Potency [1] > 11.4 µM | Potency [3] | Potency [6] > 46 µM | Potency [7] > 9.22 µM | Potency [8] | Potency [9] | Potency [11]
active: activity change, negative = inhibition [2] -121% | activity change, negative = inhibition [4] -132% | activity, negative = inhibition [5] -104% | Potency [10] 3.98 µM

COCCn1c(=O)c(-c2cc(F)cc(F)c2)nc2cnc(OC)nc21
active: Potency [3] 3.98 µM
inactive: Potency [1] > 11.4 µM | activity change, negative = inhibition [2] -11.6% | activity change, negative = inhibition [4] -5.01% | activity, negative = inhibition [5] -2.4% | Potency [6] > 9.22 µM | Potency [7] > 46 µM | Potency [8] | Potency [9] | Potency [11]

Nc1cccc(OCc2nc(N)nc(N)c2-c2ccc(Cl)cc2)c1
inactive: Potency [1] > 11.4 µM | activity change, negative = inhibition [2] 6.37% | activity change, negative = inhibition [4] -4.61% | activity, negative = inhibition [5] 6.21% | Potency [6] > 46 µM | Potency [7] > 9.22 µM | Potency [8] | Potency [9] | Potency [11]
active: Potency [3] 0.158 µM | Potency [10] 1.58 µM

CC1=C/C(=C(/c2ccc(O)c(C)c2)c2ccccc2C(=O)O)C=CC1=O
inactive: Potency [1] > 11.4 µM | activity change, negative = inhibition [2] 12.7% | activity change, negative = inhibition [4] -5.21% | activity, negative = inhibition [5] 4.74% | Potency [6] > 46 µM | Potency [7] > 9.22 µM | Potency [8] | Potency [9] | Potency [11]
active: Potency [3] 3.16 µM | Potency [10] 1.58 µM | Potency [14] 1.58 µM | Potency [13] 0.0032 µM

COc1ncc2nc(-c3cc(F)cc(F)c3)c(=O)n(C[C@H]3CCCO3)c2n1
inactive: Potency [1] > 11.4 µM | activity change, negative = inhibition [2] -0.553% | activity change, negative = inhibition [4] -10.9% | activity, negative = inhibition [5] -4.03% | Potency [6] > 9.22 µM | Potency [7] > 46 µM | Potency [8] | Potency [9] | Potency [11]
active: Potency [3] 3.16 µM

O=C(CC(=O)c1ccncc1)c1ccccc1
active: Potency [3] 0.1 µM | Potency [10] 3.16 µM | Potency [13] 0.398 µM
inactive: Potency [1] > 11.4 µM | activity change, negative = inhibition [2] 4.49% | activity change, negative = inhibition [4] 13.8% | activity, negative = inhibition [5] 4.76% | Potency [6] > 46 µM | Potency [7] > 9.22 µM | Potency [8] | Potency [9] | Potency [11]
